The text below walks through data of PubChem BioAssay (EPA / NIEHS).

Assay [1] can be described thus: ATG_ISRE_CIS: Attagene CIS-FACTORIAL HepG2 Assay for human Interferon Regulatory Factor 1 (IRF1) binding to an Interferon-Stimulated Response Element (ISRE) (AID 2282948). The following applies: HepG2 ISRE cis-reporter (Attagene), mRNA transcription readout; actives raise or lower the signal. The method, boiled down:
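Read-out: fluorescent RT-PCR products resolved by capillary electrophoresis, reporting endogenous transcription factor activity via ISRE-driven reporter mRNA in transfected HepG2 cells dosed for 24 h; gain or loss fitted relative to DMSO.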

A short description of assay [2]: ATG_M_32_CIS: Attagene CIS-FACTORIAL HepG2 Assay for M32 Transcription Factor (Internal Marker) (AID 2282949).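 Further: background control marker of the multiplexed CIS panel rather than a real target.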 The following applies: HepG2 Attagene cis-factorial M32 reporter, mRNA; actives raise or lower the signal. The method, boiled down:
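HepG2 transfectants (cis-regulated reporter transcription units) dosed 24 h. Reporter mRNA by RT-PCR plus CE, analysed as gain or loss relative to DMSO.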

A short description of assay [3]: ATG_M_06_CIS: Attagene CIS-FACTORIAL HepG2 Assay for M06 Transcription Factor (Internal Marker) (AID 2282950). The settings on record: HepG2 Attagene CIS-FACTORIAL M06 internal marker reporter; actives raise or lower the signal. The method, boiled down:
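Fluorescence-labelled RT-PCR products from cis-promoter reporter units, cut with HpaI and resolved by capillary electrophoresis, give the signal. Cells are human HepG2, dosed for 24 h. Serves as background control, fitted relative to DMSO.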

Assay [4] concerns the target Heat shock factor protein 1 (Homo sapiens) (UniProt Q00613). Kind of assay: ATG_HSE_CIS: Attagene CIS-FACTORIAL HepG2 Assay for human Heat Shock Transcription Factor 1 (HSE) (AID 2282953). The settings on record: HepG2 HSE cis-reporter, Attagene RNA transcription; actives raise or lower the signal. The essentials:
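After a 24 h incubation with test chemical, transfected HepG2 cells were harvested for RNA; reporter transcripts were measured by RT-PCR and capillary electrophoresis. Values reflect gain or loss of signal relative to DMSO.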

A short description of assay [5]: ATG_MRE_CIS: Attagene CIS-FACTORIAL HepG2 Assay for human Metal Responsive Element (MRE) (AID 2282954). The settings on record: HepG2 MRE cis-reporter transcription, Attagene multiplex; actives raise or lower the signal. The essentials: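 Endogenous MRE-dependent transcription read as reporter mRNA in transiently transfected human HepG2 cells at 24 h. RNA reverse-transcribed, PCR-amplified, labelled and resolved by capillary electrophoresis; gain or loss relative to DMSO.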

A short description of assay [6]: ATG_PBREM_CIS: Attagene CIS-FACTORIAL HepG2 Assay for human Phenobarbital-responsive Enhancer Module (PBREM) (AID 2282955). The settings on record: HepG2 PBREM cis-reporter, Attagene multiplexed transcription; actives raise or lower the signal. The essentials: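 Multiplexed cis-reporter readout in human hepatoma HepG2 cells; PBREM-regulated transcript quantified after 24 h exposure by fluorescent RT-PCR fragment analysis. Signal changes up or down fitted relative to DMSO.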

The target in assay [7] is Paired box protein Pax-6 (Homo sapiens) (UniProt P26367). Nature of the assay: ATG_Pax6_CIS: Attagene CIS-FACTORIAL HepG2 Assay for human Paired Box 6 (PAX6) (AID 2282956). The settings on record: HepG2 CIS-FACTORIAL PAX6 reporter transcription, RNA readout; actives raise or lower the signal. The method, boiled down:
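Readout: reporter transcript fluorescence after RT-PCR and capillary electrophoresis. Cells: HepG2, transiently transfected with cis-regulated MRTUs. Exposure 24 h. Gain or loss of signal fitted bidirectionally relative to DMSO.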

A short description of assay [8]: ATG_PXRE_CIS: Attagene CIS-FACTORIAL HepG2 Assay for human Pregnane X Receptor Element (PXRE) (AID 2282957). The settings on record: HepG2 Attagene CIS-FACTORIAL PXRE reporter, mRNA; actives raise or lower the signal. The method, boiled down:
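Endogenous transcription factor activity in HepG2 was gauged through induction of reporter mRNA driven by a cis-regulating promoter element, sampled 24 h post-treatment. Activity was fitted in both directions against DMSO negative control.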

Assay [9] addresses Hepatocyte nuclear factor 6 (Homo sapiens) (UniProt Q9UBC0). Kind of assay: ATG_HNF6_CIS: Attagene CIS-FACTORIAL HepG2 Assay for human Hepatocyte Nuclear Factor 6 (HNF6) (AID 2282952). The following applies: HepG2 Attagene cis-factorial HNF6 reporter transcription; actives raise or lower the signal. The essentials: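 Endogenous transcription factor activity in human HepG2 liver cells was captured through cis-regulated reporter constructs. After 24 h treatment, reporter mRNA was measured by RT-PCR with capillary electrophoresis, and activity was fitted in both directions relative to DMSO.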

Assay [10] addresses Hypoxia-inducible factor 1-alpha (Homo sapiens) (UniProt Q16665). Kind of assay: ATG_HIF1a_CIS: Attagene CIS-FACTORIAL HepG2 Assay for human Hypoxia Inducible Factor 1 (HIF1A) (AID 2282951). The following applies: HepG2 Attagene cis-factorial HIF1a reporter transcription; actives raise or lower the signal. The method, boiled down: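 Cis-element reporter constructs were transiently transfected into HepG2 cells, which were treated for 24 h; reporter RNA was reverse-transcribed, amplified, labelled and resolved by capillary electrophoresis.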

Calls of active or inactive are those of the source. How the source made its calls: active means hit-call score of the fitted dose curve at least 0.9, where 1 is the maximum; inactive means score below 0.9.

Sequence of Hepatocyte nuclear factor 6 (Homo sapiens) (Q9UBC0 whole entry, looked up): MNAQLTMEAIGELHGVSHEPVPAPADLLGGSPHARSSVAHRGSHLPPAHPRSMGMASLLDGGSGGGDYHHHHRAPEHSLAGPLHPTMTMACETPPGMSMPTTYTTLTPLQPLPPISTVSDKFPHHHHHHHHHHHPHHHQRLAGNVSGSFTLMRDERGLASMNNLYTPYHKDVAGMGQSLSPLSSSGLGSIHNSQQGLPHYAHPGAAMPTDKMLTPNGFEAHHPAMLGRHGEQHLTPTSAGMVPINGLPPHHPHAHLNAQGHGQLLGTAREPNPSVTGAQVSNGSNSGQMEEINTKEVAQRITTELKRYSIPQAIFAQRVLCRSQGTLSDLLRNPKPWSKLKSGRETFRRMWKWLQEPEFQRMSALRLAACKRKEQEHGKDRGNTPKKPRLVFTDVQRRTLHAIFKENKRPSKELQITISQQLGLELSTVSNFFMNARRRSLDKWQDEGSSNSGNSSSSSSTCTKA
Sequence of Paired box protein Pax-6 (Homo sapiens) (P26367 whole entry, looked up): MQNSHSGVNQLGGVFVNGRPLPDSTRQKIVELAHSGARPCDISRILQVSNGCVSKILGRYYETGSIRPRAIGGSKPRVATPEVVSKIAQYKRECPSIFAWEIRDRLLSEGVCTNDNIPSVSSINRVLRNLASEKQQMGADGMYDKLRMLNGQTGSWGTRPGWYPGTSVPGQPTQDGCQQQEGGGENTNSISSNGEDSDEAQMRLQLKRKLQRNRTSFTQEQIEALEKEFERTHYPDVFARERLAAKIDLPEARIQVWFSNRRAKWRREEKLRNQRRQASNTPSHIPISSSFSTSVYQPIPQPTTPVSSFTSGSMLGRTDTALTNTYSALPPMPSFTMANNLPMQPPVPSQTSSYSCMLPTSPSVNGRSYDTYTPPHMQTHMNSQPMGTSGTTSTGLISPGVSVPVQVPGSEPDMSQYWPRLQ
Sequence of Hypoxia-inducible factor 1-alpha (Homo sapiens) (Q16665 whole entry, looked up): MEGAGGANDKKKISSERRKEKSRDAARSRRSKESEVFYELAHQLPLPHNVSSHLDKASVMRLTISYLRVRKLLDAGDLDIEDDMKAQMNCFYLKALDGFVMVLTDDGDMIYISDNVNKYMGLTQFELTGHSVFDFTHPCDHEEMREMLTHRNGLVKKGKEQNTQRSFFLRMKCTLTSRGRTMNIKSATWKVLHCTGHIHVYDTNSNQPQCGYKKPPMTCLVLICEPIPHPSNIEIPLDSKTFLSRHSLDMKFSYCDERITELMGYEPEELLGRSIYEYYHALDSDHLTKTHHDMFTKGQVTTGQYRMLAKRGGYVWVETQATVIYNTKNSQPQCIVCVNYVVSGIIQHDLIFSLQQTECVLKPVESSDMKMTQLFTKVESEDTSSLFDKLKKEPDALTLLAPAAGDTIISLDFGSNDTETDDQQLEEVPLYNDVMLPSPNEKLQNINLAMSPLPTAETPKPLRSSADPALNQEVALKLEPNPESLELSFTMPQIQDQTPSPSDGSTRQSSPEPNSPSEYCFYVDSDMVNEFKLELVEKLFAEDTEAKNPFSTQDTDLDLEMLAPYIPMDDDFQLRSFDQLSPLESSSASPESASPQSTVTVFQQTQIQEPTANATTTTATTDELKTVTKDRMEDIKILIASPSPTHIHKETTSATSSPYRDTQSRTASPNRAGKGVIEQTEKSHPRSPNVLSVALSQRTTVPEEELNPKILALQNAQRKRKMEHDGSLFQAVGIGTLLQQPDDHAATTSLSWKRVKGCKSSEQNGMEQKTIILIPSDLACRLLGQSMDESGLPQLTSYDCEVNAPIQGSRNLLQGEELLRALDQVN
Sequence of Heat shock factor protein 1 (Homo sapiens) (Q00613 whole entry, looked up): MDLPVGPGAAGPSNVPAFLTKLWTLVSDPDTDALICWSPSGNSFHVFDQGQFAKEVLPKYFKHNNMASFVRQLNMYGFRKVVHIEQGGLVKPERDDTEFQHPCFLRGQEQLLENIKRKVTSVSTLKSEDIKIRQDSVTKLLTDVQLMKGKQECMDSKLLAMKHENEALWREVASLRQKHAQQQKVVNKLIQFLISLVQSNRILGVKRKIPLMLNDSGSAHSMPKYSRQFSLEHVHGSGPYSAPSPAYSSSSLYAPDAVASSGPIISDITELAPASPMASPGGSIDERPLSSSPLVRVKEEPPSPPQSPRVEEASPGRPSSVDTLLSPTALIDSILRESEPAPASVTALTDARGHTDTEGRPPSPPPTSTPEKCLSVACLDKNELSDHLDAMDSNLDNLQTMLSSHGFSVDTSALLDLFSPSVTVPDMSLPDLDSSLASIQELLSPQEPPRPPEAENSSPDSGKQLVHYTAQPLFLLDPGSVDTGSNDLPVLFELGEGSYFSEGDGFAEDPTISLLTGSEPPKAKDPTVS

Regarding `CC(C)c1cccc(C(C)C)c1O`, the molecule was called inactive in assay [1], in assay [2], in assay [3], in assay [4], in assay [5] and in assay [6]. Further, in assay [7], the result was inactive. In addition, in assay [8], the AC50 is 3.76 µM (active).
Turning to `ClC1=C(Cl)[C@]2(Cl)[C@@H]3[C@@H](Cl)[C@@H](Cl)C[C@@H]3[C@@]1(Cl)C2(Cl)Cl`, the molecule was classed as inactive in assay [1], in [2], in [3], in [9], in [4] and in [5]. Further, the outcome in assay [6], in assay [7] and in [8] was inactive.
Take `CCC(C)(C)c1ccc(O)c(C(C)(C)CC)c1`: the molecule was called inactive in [1], in assay [2], in assay [3], in assay [9], in assay [4] and in assay [5]. Also, the outcome in assay [6] and in [7] was inactive. Further, the AC50 in [8] was 2.73 µM (active).
For `COC[C@H](C)N(C(=O)CCl)c1c(C)csc1C`, the outcome in assay [1], in [2], in assay [3], in assay [9], in assay [4] and in [5] was inactive. The result in [7] was inactive. In [8], the AC50 is 30.6 µM (active).
As for `ClCCBr`, the result in [1], in [2], in assay [3], in [10], in assay [5] and in assay [6] was inactive. Besides, the call in assay [7] and in assay [8] was inactive.
Turning to `NNC(=S)NN`, the outcome in assay [1], in [2], in assay [3], in assay [10], in assay [4] and in [5] was inactive. The molecule was classed as inactive in assay [7] and in [8].
Regarding `CCCCOCCOC(C)=O`, the call in [1], in assay [2], in assay [3], in [4], in assay [5] and in assay [6] was inactive. The outcome in assay [7] and in [8] was inactive.
Take `CC(=O)C(Cl)C(=O)N(C)C` (stereo unspecified): the result in assay [1], in [2], in assay [3], in [4], in assay [6] and in assay [7] was inactive. Further, in assay [8], the molecule was called inactive. In addition, in [5], the AC50 is 100 µM (active).
In the case of `CNC`, the outcome in assay [1], in assay [2], in [3], in assay [9], in [4] and in assay [5] was inactive. The molecule was called inactive in assay [7] and in assay [8].
With `ClC1=C(Cl)[C@]2(Cl)[C@H]3[C@H]([C@H]4C=C[C@H]3C4)[C@@]1(Cl)C2(Cl)Cl`, the outcome in [1], in [2], in assay [3], in assay [9], in assay [4] and in assay [6] was inactive. Besides, in assay [7], the call was inactive. The AC50 was 3.77 µM (active) in assay [5] and 1.6 µM (active) in [8].
Regarding `BrCCBr`, the molecule was classed as inactive in assay [1], in assay [2], in assay [3], in assay [10], in [5] and in assay [6]. In addition, the result in [7] and in assay [8] was inactive.
As for `C[C@H]1CCCC(=O)CCC/C=C/c2cc(O)cc(O)c2C(=O)O1`, the AC50 is 16.8 µM (active) in [1]; 23.7 µM (active) in [4]; 33.1 µM (active) in [5]; 5.35 µM (active) in assay [6]; 0.665 µM (active) in [8]. In addition, the result in assay [2], in [3] and in assay [7] was inactive.
Consider `OCc1ccco1`, for which the outcome in [1], in assay [2], in assay [3], in assay [4], in [5] and in [6] was inactive. In addition, the result in assay [7] was inactive. The AC50 in assay [8] was 39.7 µM (active).
As to `CC(=O)c1cc(C(C)(C)C)cc2c1CCC2(C)C`, the result in assay [1], in assay [2], in assay [3], in [9] and in assay [6] was inactive. Also, the AC50 in assay [4] was 64.4 µM (active); in assay [5], 70.4 µM (active); in [7], 26.9 µM (active); in assay [8], 5.72 µM (active).
For `O=C(Nc1ccc2[nH]ccc2c1)c1cc2cc(F)ccc2n1Cc1cccc(F)c1`, the AC50 is 18.2 µM (active) in [1]; 18.3 µM (active) in assay [9]; 20.7 µM (active) in assay [4]; 11 µM (active) in [5]; 17.3 µM (active) in assay [6]; 13.9 µM (active) in assay [7]. In addition, the AC50 in [8] is 2.75 µM (active). Moreover, the result in assay [2] and in [3] was inactive.
Take `CCC1(c2ccc(N)cc2)CCC(=O)NC1=O` (stereo unspecified): the outcome in [1], in assay [2], in assay [3], in [9], in [4] and in [5] was inactive. Also, the outcome in [7] was inactive. Moreover, the AC50 in [8] is 64.9 µM (active).
Take `O=C(Cc1ccccc1)c1ccccc1`: the result in assay [1], in assay [2], in assay [9], in assay [4], in assay [5] and in [6] was inactive. In addition, in assay [7], the molecule was classed as inactive. The AC50 in assay [8] was 27.2 µM (active).
For `CCOC(=O)/C=C(C)/C=C/C[C@@H](C)CCCC(C)C`, the outcome in [1] and in assay [7] was inactive. Also, the AC50 in assay [2] was 157 µM (active); in assay [9] it was 176 µM (active); in assay [4], 62.9 µM (active); in assay [5], 174 µM (active); in [6], 182 µM (active); in [8], 2.55 µM (active).
On to `Cn1sc(Cl)cc1=O`, for which the outcome in [1], in assay [2], in [9], in assay [4], in assay [5] and in assay [6] was inactive. The molecule was classed as inactive in assay [7] and in assay [8].
`Cc1ccccc1C(=O)Nc1cccc(OC(C)C)c1`: the result in assay [1], in assay [2], in assay [10], in assay [9], in assay [4] and in assay [5] was inactive. For the same molecule, the outcome in assay [6] and in assay [7] was inactive. The AC50 in [8] is 2.89 µM (active).

The term AC50 denotes the concentration at which the activity in the assay is half-maximal.
